Hits are enriched below; roughly 4.7% of the tested compounds scored in any of these assays.
NTMT1 inhibitor: Primary qHTS for Inhibitors of N-terminal methyltransferase 1 (NTMT1): MTaseGlo Assay. NTMT1 MTase-Glo SAH luminescence, purified enzyme. Potency, µM (top dose mostly 114 µM), most hits filed as inhibitors. actives 2.5% (n = 59,000); also: nearly all actives have a fitted effect of over 65% in size
Target sequence (Q9BV86 whole entry, looked up): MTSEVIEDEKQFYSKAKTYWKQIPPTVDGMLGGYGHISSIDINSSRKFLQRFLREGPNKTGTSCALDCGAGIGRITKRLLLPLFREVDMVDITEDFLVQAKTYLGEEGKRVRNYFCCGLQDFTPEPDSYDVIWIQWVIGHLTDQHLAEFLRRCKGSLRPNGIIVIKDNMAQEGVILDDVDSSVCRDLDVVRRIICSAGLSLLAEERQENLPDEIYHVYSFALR
HTT promoter inh: Primary qHTS for Identification of Small Molecule Inhibitors of Huntingtin Promoter Activity; HEK293 HTT promoter firefly luciferase reporter, 24 h; Potency, µM (top dose mostly 57.5 µM), usual class: inhibitors; actives 0.93% (n = 48,000); also: nearly all actives have a fitted effect of over 50% in size
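Firefly luciferase signal from promoter-reporter HEK293 cells was scaled between vehicle (0%) and zero RLU (-100%). Compounds were tested at final concentrations of up to 57.5 uM over 24 h at 37 degrees C. PTC124 at 50 uM final served as control inhibitor.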
HTT-AS act: Primary qHTS for Identification of Small Molecule Activators of Huntingtin-Antisense Promoter Activity; HEK293 HTT-AS promoter firefly luciferase reporter, 24 h; response scale: percent change from vehicle, -100% = no light; Potency, µM (titrated, usually from 57.5 µM), most hits filed as activators; actives 0.24% (n = 48,000); AID 1508624, 2021; also: nearly all actives have a fitted effect of over 55% in size
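HEK293 Fluc reporter, 2,500 cells/well, 24 h pre-culture; cpds up to 57.5 uM final, 24 h 37 degrees C; Dual-Glo, 10 min RT; normalized vehicle = 0%, zero RLU = -100%.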
FH mod: Identification of activators of human fumarate hydratase by quantitative high-throughput screening. Fumarate hydratase, mitochondrial (Homo sapiens), P07954. FH coupled MDH/diaphorase resazurin fluorescence, 15 min. Potency, µM (doses to about 79.9 µM), most hits filed as inhibitors. actives 0.22% (n = 54,000); also: the screen sought activators but most active calls are inhibition curves; nearly all actives have a fitted effect of over 45% in size
DRV1 agonist: qHTS for Agonists of Human Resolvin D1 Receptor DRV1; CHO-K1 GPR32 beta-arrestin PathHunter luminescence, 90 min; zero percent set by DMSO-only wells; activation, % at 76.9 µM; actives 2.5% (n = 48,000);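 active = activation of at least 60% and not above a set upper limit, about 1 call in 100 departs from these limits; inconclusive = activation of 40% to 60%, or above that upper limit; inactive = activation under 40%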
Target sequence (O75388 whole entry, looked up): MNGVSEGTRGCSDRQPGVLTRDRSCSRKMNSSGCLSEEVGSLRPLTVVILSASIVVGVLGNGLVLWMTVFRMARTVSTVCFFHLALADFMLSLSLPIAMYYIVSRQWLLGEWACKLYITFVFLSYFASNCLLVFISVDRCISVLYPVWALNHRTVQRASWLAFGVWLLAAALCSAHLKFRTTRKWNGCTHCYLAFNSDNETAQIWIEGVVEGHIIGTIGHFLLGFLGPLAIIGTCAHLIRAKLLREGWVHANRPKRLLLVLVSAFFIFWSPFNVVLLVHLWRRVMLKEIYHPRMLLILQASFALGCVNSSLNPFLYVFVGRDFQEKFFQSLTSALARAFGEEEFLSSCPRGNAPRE
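Cells are plated overnight, treated with compounds in DMSO for 90 minutes at 37 °C, and developed with PathHunter detection reagent for 1 hour before luminescence is read; signal reflects beta-arrestin binding to GPR32 in engineered CHO-K1 cells.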
Large screens that a line does not name were inactive; ! = not active in a repeat; [ ] = dose if it differs, or a comment. Unless noted, calls follow the shape of the dose curve; as a rule, active = well fitted curve in the direction sought with a large enough effect; inconclusive = small, poorly fitted or top-dose-only effect, or another doubt; inactive = no such curve, though single readings can be large; an effect the other way counts as inactive or inconclusive.

CN(C)CC=CC(=O)Nc1cc2c(Nc3ccc(F)c(Cl)c3)ncnc2cc1O[C@H]1CCOC1	NTMT1 inhibitor 22µM, HTT promoter inh inconclusive (no result: DRV1 agonist)
COc1ccccc1Nc1cc(C)nc2nc(-c3ccccc3)nn12	none
O=C(CN1C(=O)N/C(=C\c2cccn2-c2cccc(C(=O)O)c2)C1=O)Nc1cccc(F)c1	none (no result: HTT promoter inh, HTT-AS act, FH mod, DRV1 agonist)
CCc1cccc(C)c1NC(=O)CCS(=O)(=O)c1ccc2c(c1)oc(=O)n2C	NTMT1 inhibitor 40µM
CCCCCCCCCCCC[N+](C)(C)Cc1ccccc1	NTMT1 inhibitor inconclusive
CC(=O)N1CCc2cc(CNS(=O)(=O)c3ccc(C(C)(C)C)cc3)ccc21	NTMT1 inhibitor inconclusive
COc1ccc2c(CNCCc3ccc(SC)cc3)c(C(=O)O)n(Cc3ccc(F)cc3)c2c1	HTT promoter inh inconclusive, FH mod inconclusive, DRV1 agonist 115
CC(Oc1ccc(F)cc1)C(=O)N1CCC(c2nc3ccccc3s2)CC1 (centres undefined)	HTT promoter inh inconclusive, DRV1 agonist 67
Cc1cc(Nc2ccc(C(C)C)cc2)nc(-n2nc(C)cc2C)n1	HTT promoter inh inconclusive
Cc1c(C(=O)Nc2ccc(C(=O)O)cc2)nnn1-c1ccccc1	HTT promoter inh 2.5µM
COc1cccc(N2CCN(c3ncc4c(n3)CCN(Cc3ccc(Br)cc3)C4)CC2)c1	NTMT1 inhibitor 50µM, HTT promoter inh inconclusive
C=CCN(/C=C1\C(=O)OC(COC)C2(C)C1=C(O)C(=O)C1=C2C(OC(C)=O)CC2(C)C(=O)CCC12)CC=C (centres undefined)	none (no result: HTT promoter inh, HTT-AS act, DRV1 agonist)
C=CC(=O)c1ccc(CCCCCC)cc1	none (no result: NTMT1 inhibitor, HTT promoter inh, HTT-AS act, FH mod)
Cn1ccc2c(OCC(=O)Nc3ccc([N+](=O)[O-])cc3)cccc2c1=O	none
CCCOc1ccc(CC2C(=O)Nc3ccc(Br)cc32)cc1 (centres undefined)	FH mod inconclusive, DRV1 agonist 78
COc1ccc(Cl)c(Nc2ncnc3cc(OCC4CCN(C)CC4)c(OC)cc23)c1	NTMT1 inhibitor 28µM (no result: HTT promoter inh, HTT-AS act, DRV1 agonist)
N#Cc1c(-c2cccc([N+](=O)[O-])c2)no[n+]1[O-]	none (no result: HTT promoter inh, HTT-AS act, FH mod, DRV1 agonist)
Cc1ccc(O)cc1Nc1ccnc(Nc2cccc(C(N)=O)c2)n1	none (no result: HTT promoter inh, HTT-AS act, DRV1 agonist)
O=C1NC(=O)/C(=C/c2ccc(-c3ccc(F)cc3)o2)S1	NTMT1 inhibitor inconclusive (no result: HTT promoter inh, HTT-AS act, DRV1 agonist)
CCCCCCCCc1ccc(CCC(N)(CO)CO)cc1	NTMT1 inhibitor 45µM! (no result: DRV1 agonist)
Cc1ccc(CS(=O)(=O)c2ncc(Cl)c(C(=O)Nc3nc4ccc(C)cc4s3)n2)cc1	HTT promoter inh inconclusive, DRV1 agonist 70
NCCc1ccc(O)c(O)c1	NTMT1 inhibitor 32µM!, FH mod inconclusive
O=C(CSc1nnc(-c2cccs2)o1)Nc1cccc(C(F)(F)F)c1	none
CCn1c(-c2ccc(S(=O)(=O)N3CCOCC3)cc2)csc1=Nc1ccc(C)c(Cl)c1	none
CCOc1ccccc1CC1C(=O)Nc2ccc(Br)cc21 (centres undefined)	NTMT1 inhibitor inconclusive, HTT promoter inh 18µM, DRV1 agonist 73
Fc1cccc(NCc2cccn2-c2nnc(N3CCOCC3)s2)c1	DRV1 agonist 66
COc1ccc(-c2cc(C(F)(F)F)nc(SCCC(=O)Nc3ccc(O)cc3)n2)cc1	HTT promoter inh inconclusive, DRV1 agonist 86
CCCCc1ccc(-n2nc3cc(C)c(NC(=O)Cc4ccccc4)cc3n2)cc1	NTMT1 inhibitor 79µM
COc1ccc(OC)c(CC2C(=O)Nc3ccc(Br)cc32)c1 (centres undefined)	NTMT1 inhibitor inconclusive, HTT promoter inh 20µM, FH mod inconclusive
CCOc1cc2ncc(C#N)c(Nc3ccc(F)c(Cl)c3)c2cc1NC(=O)C=CCN(C)C	NTMT1 inhibitor 3.8µM (no result: DRV1 agonist)
Cc1cccc(C(=O)NNc2ncnc3c2cnn3-c2ccc(C)cc2C)c1	NTMT1 inhibitor inconclusive, DRV1 agonist 113
Cc1cccc(C)c1NC(=O)CCS(=O)(=O)c1ccc2c(c1)n(C)c(=O)c(=O)n2C	none
COc1ccc(CN2CCc3nc(N4CCN(c5ccc(F)cc5)CC4)ncc3C2)c(OC)c1OC	HTT promoter inh 1.6µM
O=C(CN1C(=O)N/C(=C\c2cccn2-c2cccc(C(=O)O)c2)C1=O)Nc1ccccc1F	none (no result: HTT promoter inh, HTT-AS act, FH mod, DRV1 agonist)
Cc1c(C(=O)OC[C@H]2CCCO2)[nH]c2c1C(=O)CC(c1ccco1)C2 (some centres undefined)	NTMT1 inhibitor 50µM (no result: HTT promoter inh, HTT-AS act, FH mod, DRV1 agonist)
COc1cccc(-c2[nH]c3c(c2-c2c(-n4cccc4)n(C)c(=O)[nH]c2=O)c(=O)[nH]c(=O)n3C)c1	NTMT1 inhibitor inconclusive
COc1ccc(-c2cc(C(F)(F)F)nc(SCC(=O)NC(C)c3ccccc3)n2)cc1 (centres undefined)	DRV1 agonist 106
CCN1CCC(N(Cc2ccc3c(c2)OCO3)C(=O)Nc2cc(Cl)ccc2C(=O)OC)CC1	FH mod inconclusive
COc1ccc(S(=O)(=O)N(CCc2ccccc2)CC(=O)Nc2cc(Cl)ccc2C)cc1	NTMT1 inhibitor 4µM, HTT promoter inh inconclusive
COc1ccc(OC)c(CNC(=O)Nc2cn(CC(C)C)c(=O)c3ccccc23)c1	HTT-AS act inconclusive, FH mod 32µM[activator]
O=C(NNc1ncnc2c1cnn2-c1ccccc1)c1ccccc1	none
Cc1ccc(C)c(-c2[nH]c3c(c2-c2c(-n4cccc4)n(C)c(=O)[nH]c2=O)c(=O)[nH]c(=O)n3C)c1	NTMT1 inhibitor 89µM
COc1ccc(CC2C(=O)Nc3ccc(Br)cc32)cc1OC (centres undefined)	none
COc1ccccc1NC(=O)c1cc(S(=O)(=O)N2CCN(c3ccccc3Cl)CC2)ccc1F	none
COc1ccc(NC(=O)CSc2nc(-c3ccco3)cc(C(F)(F)F)n2)cc1OC	HTT promoter inh 2.2µM
Cc1c(Cl)ccc2sc(N3CCN(C(=O)c4ccco4)CC3)nc12	HTT-AS act inconclusive, DRV1 agonist 85
COCCn1ccc2c(OCC(=O)Nc3cccc(OC)c3)cccc2c1=O	DRV1 agonist 73
O=C(O)c1cccc(-n2cccc2/C=C2/C(=O)N(Cc3ccc(F)cc3)C(=O)N2Cc2ccc(F)cc2)c1	NTMT1 inhibitor 79µM (no result: HTT promoter inh, HTT-AS act, FH mod, DRV1 agonist)

Compound activity deposited in PubChem by National Center for Advancing Translational Sciences (NCATS).
